Here are results for five compounds from PubChem BioAssay.

Calls of active or inactive are those of the source.

Assay [1] deals with Plasmodium falciparum Sir2 (PF13_0152, Sir2A). Description: Plasmodium falciparum Sir2A binding compounds – biochemical, small-molecule microarray, 635 nm fluorescence, primary screen (AID 1098).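 Also: score merges spot fluorescence intensity with its signal-to-noise ratio.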 The conditions noted are these: fluorescence 635 nm, higher = more signal.
A short description of assay [2]: probe aDKK1 binding to arrayed compounds – biochemical, biotinylated probe, 635/667 nm fluorescence, primary screen (AID 1099).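 Also: score merges 667nm spot fluorescence with signal to noise across triplicate slides.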 To be noted: small-molecule microarray, higher = more signal.
Assay [3] in a line: probe aCHRDL2 binding to arrayed compounds – biochemical, biotinylated probe, 635/667 nm fluorescence, primary screen (AID 1100). The conditions noted are these: small-molecule microarray, higher = more signal.
Assay [4] can be described thus: change in splice reporter luminescence, either direction, cell-based, HEK293, spliceosome inhibition project, primary screen (AID 1101).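 Also: HEK293 cells carrying a splicing-competent luciferase reporter gene; test concentration not given here.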 To be noted: HEK293 splicing luciferase reporter, 24 h, higher = more signal, called active from +8 up or from −8 down. (In general: Reporter assays use an easily measured gene product as a stand-in for the process of interest.)
Assay [5] deals with Fibroblast growth factor 10 (Homo sapiens) (UniProt O15520). Briefly: compounds binding fibroblast growth factor 10 – biochemical, small-molecule microarray, 635 nm fluorescence, primary screen (AID 1102). To be noted: FGF10 binding, fluorescence 635 nm, higher = more signal.
Assay [6] has as its system glycogen synthase kinase-3 (GSK3A per assay name; protocol says GSK3B). Briefly: compounds binding glycogen synthase kinase-3 – biochemical, small-molecule microarray, 635 nm fluorescence, GSK3A, primary screen (AID 1103). Also: the record names both GSK3A and GSK3B. The conditions noted are these: fluorescence 635 nm, higher = more signal.
Assay [7] deals with Epidermal growth factor receptor (Homo sapiens) (UniProt P00533). Description: compounds binding epidermal growth factor receptor – biochemical, small-molecule microarray, 635 nm fluorescence, primary screen (AID 1104).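 Also: score merges 667 nm emission intensity with spot signal to noise over triplicate slides.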 The conditions noted are these: EGFR binding, higher = more signal.
For assay [8], the target named is Follistatin-related protein 3 (Homo sapiens) (UniProt O95633). Briefly: compounds binding follistatin-related protein 3 – biochemical, small-molecule microarray, 635 nm fluorescence, primary screen (AID 1105).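 Also: score merges emission near 667 nm and signal to noise per printed spot across three slides.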 To be noted: FSTL3 binding, higher = more signal.
The target of assay [9] is Dickkopf-related protein 1 (Homo sapiens) (UniProt O94907). Briefly: small molecules binding DKK1 protein – biochemical, small-molecule microarray, 635 nm fluorescence scan, primary screen (AID 1106).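 Also: score merges emission near 667 nm with signal to noise over three replicate slides.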 The conditions noted are these: higher = more signal.
In assay [10] the test system is Inhibin beta A chain (activin A). Description: small molecules binding activin A – biochemical, small-molecule microarray, 635 nm fluorescence scan, primary screen (AID 1107).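 Also: mouse activin A protein probed at 4.33 µg/mL on printed slides; score merges bound-protein fluorescence near 667 nm with spot signal-to-noise.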 The conditions noted are these: INHBA, higher = more signal.
Assay [11] has as its system Human papillomavirus type 1a protein E7 (residues 44-93). Briefly: small molecules binding HPV E7 44-93 – biochemical, small-molecule microarray, residues 44-93, 635 nm fluorescence, primary screen (AID 1108).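 Also: E7 fragment applied at 1 µg/mL in TBST for 1 h at 4 C; score combines spot fluorescence with its signal to noise ratio.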 The conditions noted are these: fluorescence 635 nm, higher = more signal.
The nature of assay [12]: hepatitis C replication reporter changes, two-sided – Huh7 cells, luciferase reporter, HCV replication inhibitor project, primary screen (AID 1109).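 Also: huh7 hepatoma cells harbouring a luciferase neomycin HCV replicon reporter; luciferase luminescence as measure of HCV replicon replication; test concentration not given here.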 To be noted: Huh7 HCV replicon luciferase reporter, 48 h; higher = more signal.
In assay [13] the target is Left-right determination factor 2 (Homo sapiens) (UniProt O00292). Briefly: small molecules binding LEFTY2 protein – biochemical, small-molecule microarray, 635 nm fluorescence scan, primary screen (AID 1110). The conditions noted are these: higher = more signal.
Assay [14] has as its target Calmodulin-1 (Homo sapiens) (UniProt P0DP23). Briefly: small molecules binding calmodulin-1 with EGTA – biochemical, small-molecule microarray, Cy5-labelled CALM1, profiling panel (AID 1111).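 Also: labelled calmodulin applied in Tris saline Tween buffer holding calcium plus EGTA and DTT.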 The conditions noted are these: Cy5-CALM1 binding fluorescence, higher = more signal.
For assay [15] the target is unchanged. Description: small molecules binding Ca-loaded calmodulin-1 – biochemical, small-molecule microarray, Cy5-labelled CALM1, plus calcium, artefact control for SMM control-protein annotation, profiling panel (AID 1112).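 Also: score merges spot fluorescence with signal to noise from triplicate slides.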 The conditions noted are these: Cy5-CALM1 binding fluorescence, higher = more signal.
Assay [16] in a line: probe aWnt5a binding to arrayed compounds – biochemical, biotinylated probe, 635/667 nm fluorescence, primary screen (AID 1113).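 Also: score merges 667 nm fluorescence intensity with signal-to-noise per printed feature.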 To be noted: small-molecule microarray, higher = more signal.
Assay [17] is described as follows: probe aShh binding to arrayed compounds – biochemical, biotinylated probe, 635/667 nm fluorescence, primary screen (AID 1114).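 Also: probe is biotin-labelled aShh protein from a stem cell growth factor screen; measures binding of labelled protein to compounds printed on the slide; score merges feature fluorescence at 667 nm with signal-to-noise.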 To be noted: small-molecule microarray, higher = more signal.
Assay [18] can be described thus: probe aNog binding to arrayed compounds – biochemical, biotinylated probe, 635/667 nm fluorescence, primary screen (AID 1115).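 Also: probe is biotinylated aNog protein used at 0.15 µg/mL for 1 h at 4 C; z-score combines 667 nm fluorescence of each spot with its signal to noise.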 To be noted: small-molecule microarray, higher = more signal.
The target of assay [19] is Torsin-1A-interacting protein 1 (Homo sapiens) (UniProt Q5JTV8). Description: compound microarray binding of lysate hLAP1 – cell lysate, small-molecule microarray, COS7 lysate, 635/667 nm fluorescence, primary screen (AID 1116). To be noted: 635 nm fluorescence, higher = more signal.
Assay [20] addresses Alpha-bungarotoxin (Bungarus multicinctus) (UniProt P60615). Description: compounds binding labelled alpha-BTX control protein – biochemical, small-molecule microarray, Alexa647 label, 635/667 nm fluorescence, artefact control for SMM control protein annotation, profiling panel (AID 1117). To be noted: alpha-BTX-A647 binding fluorescence, higher = more signal.

Chain of Dickkopf-related protein 1 (Homo sapiens) (O94907 whole entry, looked up): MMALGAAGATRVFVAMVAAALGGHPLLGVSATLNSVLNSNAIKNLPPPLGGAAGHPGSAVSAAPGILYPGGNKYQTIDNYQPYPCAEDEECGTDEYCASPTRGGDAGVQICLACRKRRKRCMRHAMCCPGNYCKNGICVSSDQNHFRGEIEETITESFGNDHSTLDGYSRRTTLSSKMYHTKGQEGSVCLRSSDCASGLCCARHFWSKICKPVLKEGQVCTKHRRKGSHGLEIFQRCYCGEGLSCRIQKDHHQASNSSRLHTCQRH
Chain of Left-right determination factor 2 (Homo sapiens) (O00292 whole entry, looked up): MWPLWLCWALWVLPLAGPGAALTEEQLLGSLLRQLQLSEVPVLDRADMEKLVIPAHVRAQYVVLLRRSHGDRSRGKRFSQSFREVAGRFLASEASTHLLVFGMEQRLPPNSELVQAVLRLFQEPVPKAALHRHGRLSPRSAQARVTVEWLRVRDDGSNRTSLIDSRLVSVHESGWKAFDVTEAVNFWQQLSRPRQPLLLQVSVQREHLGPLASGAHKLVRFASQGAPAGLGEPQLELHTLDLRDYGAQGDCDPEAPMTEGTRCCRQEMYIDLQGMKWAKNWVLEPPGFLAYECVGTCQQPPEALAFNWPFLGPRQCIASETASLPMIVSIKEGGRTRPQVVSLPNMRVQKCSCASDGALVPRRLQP
Chain of Follistatin-related protein 3 (Homo sapiens) (O95633 whole entry, looked up): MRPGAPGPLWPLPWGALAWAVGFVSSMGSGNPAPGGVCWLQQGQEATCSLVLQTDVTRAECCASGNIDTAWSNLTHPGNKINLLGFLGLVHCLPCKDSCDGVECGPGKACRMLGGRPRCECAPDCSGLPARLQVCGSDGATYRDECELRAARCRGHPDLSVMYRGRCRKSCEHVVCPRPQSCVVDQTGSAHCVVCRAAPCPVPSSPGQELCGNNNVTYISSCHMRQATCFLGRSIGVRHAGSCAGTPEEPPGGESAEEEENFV
Chain of Fibroblast growth factor 10 (Homo sapiens) (O15520 whole entry, looked up): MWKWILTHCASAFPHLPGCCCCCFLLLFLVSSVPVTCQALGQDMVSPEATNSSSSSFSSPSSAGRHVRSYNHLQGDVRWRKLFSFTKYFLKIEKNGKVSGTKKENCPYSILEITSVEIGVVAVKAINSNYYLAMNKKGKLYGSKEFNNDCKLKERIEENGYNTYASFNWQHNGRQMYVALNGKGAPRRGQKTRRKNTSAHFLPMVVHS
Chain of Epidermal growth factor receptor (Homo sapiens) (P00533 whole entry, looked up): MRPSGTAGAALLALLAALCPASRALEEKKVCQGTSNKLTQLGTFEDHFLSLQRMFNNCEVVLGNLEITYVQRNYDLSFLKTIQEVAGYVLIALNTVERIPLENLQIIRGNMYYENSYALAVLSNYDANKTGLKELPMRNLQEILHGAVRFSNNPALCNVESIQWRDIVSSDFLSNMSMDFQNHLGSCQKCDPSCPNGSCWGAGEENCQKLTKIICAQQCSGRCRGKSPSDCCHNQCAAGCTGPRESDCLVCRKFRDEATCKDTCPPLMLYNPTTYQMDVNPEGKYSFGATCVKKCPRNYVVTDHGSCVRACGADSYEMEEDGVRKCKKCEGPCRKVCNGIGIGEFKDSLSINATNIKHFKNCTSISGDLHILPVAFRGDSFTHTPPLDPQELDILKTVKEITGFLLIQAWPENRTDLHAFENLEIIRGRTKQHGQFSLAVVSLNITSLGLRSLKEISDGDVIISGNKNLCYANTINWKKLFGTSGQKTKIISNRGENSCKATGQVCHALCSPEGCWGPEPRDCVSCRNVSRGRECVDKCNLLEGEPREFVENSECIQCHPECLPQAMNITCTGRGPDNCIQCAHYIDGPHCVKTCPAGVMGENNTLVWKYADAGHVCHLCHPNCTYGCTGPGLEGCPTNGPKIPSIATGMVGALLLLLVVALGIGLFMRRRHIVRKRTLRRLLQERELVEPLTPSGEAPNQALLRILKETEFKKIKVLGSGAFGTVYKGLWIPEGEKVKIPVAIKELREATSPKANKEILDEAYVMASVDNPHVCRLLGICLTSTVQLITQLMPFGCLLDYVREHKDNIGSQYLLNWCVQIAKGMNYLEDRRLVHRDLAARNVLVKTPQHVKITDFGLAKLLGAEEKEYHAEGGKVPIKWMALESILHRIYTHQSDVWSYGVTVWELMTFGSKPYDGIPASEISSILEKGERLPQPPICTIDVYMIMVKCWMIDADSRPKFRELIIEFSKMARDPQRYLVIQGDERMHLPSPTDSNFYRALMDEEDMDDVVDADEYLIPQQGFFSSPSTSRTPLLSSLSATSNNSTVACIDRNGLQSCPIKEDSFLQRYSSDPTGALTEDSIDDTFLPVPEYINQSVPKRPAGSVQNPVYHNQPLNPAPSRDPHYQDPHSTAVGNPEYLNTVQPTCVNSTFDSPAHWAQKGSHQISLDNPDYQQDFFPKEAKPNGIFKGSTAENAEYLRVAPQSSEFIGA
Chain of Torsin-1A-interacting protein 1 (Homo sapiens) (Q5JTV8 whole entry, looked up): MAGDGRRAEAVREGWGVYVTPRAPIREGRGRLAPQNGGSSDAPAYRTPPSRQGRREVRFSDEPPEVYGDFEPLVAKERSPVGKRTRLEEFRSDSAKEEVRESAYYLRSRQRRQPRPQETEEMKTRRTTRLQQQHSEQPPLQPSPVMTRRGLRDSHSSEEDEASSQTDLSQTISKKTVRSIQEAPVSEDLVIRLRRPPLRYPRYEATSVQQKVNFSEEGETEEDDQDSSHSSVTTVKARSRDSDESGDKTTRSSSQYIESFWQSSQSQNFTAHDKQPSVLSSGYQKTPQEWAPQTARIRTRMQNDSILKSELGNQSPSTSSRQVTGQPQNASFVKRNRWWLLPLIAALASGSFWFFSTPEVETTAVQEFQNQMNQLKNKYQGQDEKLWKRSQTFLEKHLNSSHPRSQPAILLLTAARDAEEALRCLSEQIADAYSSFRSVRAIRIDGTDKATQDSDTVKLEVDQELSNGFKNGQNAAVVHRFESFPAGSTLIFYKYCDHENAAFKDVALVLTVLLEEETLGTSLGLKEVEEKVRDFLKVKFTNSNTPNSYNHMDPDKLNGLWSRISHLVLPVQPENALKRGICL
Chain of Alpha-bungarotoxin (Bungarus multicinctus) (P60615 whole entry, looked up): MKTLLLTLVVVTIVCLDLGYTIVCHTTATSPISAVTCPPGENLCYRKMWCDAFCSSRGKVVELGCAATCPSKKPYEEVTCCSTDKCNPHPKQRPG

In the case of `CN(C)CCCC[C@@H]1NC(=O)[C@@H]2C[C@H](C(=O)O)[C@H](c3cccc(OCCO)c3)N2C1=O`, the composite z-score in [1] is 1.25; in assay [2], -0.336; in [3], -0.165; in [5], -0.376; in assay [6] it was -0.461; in assay [7], -0.277. Moreover, the composite z-score in assay [8] was -0.306; in assay [9], 0.333; in [10] it was -0.7; in [11], -0.927; in [13], -0.43; in [14] it was -0.832. Also, the composite z-score in assay [15] was -0.238; in [16], -0.0179; in [17], -0.0793; in assay [18], -0.375; in assay [19], -0.657; in [20] it was -0.676. For the same compound, the z-score was 0.0013 (inactive) in assay [4] and -0.282 in assay [12].
For the compound `C=C[C@@H](OC)[C@H](OC(=O)Nc1ccc(SC)cc1)c1ccc(OCCO)cc1`, the composite z-score stood at 1.4 in [1]; 0.0622 in [2]; 0.527 in assay [3]; 0.887 in assay [5]; 0.64 in assay [6]; 0.419 in assay [7]. In addition, the composite z-score in assay [8] is 0.839; in assay [9], 0.444; in assay [10], 0.0469; in assay [11], 1.44; in assay [13], 0.0128; in [14], 0.469. Also, the composite z-score is -0.0827 in assay [15]; -0.0735 in assay [16]; 0.0639 in assay [17]; 0.36 in assay [18]; 1.03 in assay [19]; 1.36 in [20]. The z-score is 1.46 (inactive) in assay [4] and 0.462 in assay [12].
`CO[C@H]1O[C@H](CO)[C@@H](OC(=O)Nc2ccc(C#N)cc2)[C@@H]2OC(=O)[C@H](Cc3cccc(Br)c3)C/C=C/C[C@@H](Cc3cccc(Br)c3)C(=O)O[C@@H]12`: the composite z-score in assay [1] is 0.717; in [2] it was 0.617; in assay [3], 0.534; in assay [5] it was 0.788; in assay [6], -0.037; in assay [7], 0.223. Also, the composite z-score was 0.707 in [8]; 0.336 in assay [9]; -0.247 in assay [10]; 1.02 in assay [11]; 0.721 in assay [13]; 0.211 in assay [14]. The composite z-score was -0.121 in assay [15]; -0.104 in assay [16]; 0.326 in [17]; 0.886 in assay [18]; 0.318 in assay [19]; 0.764 in [20]. Besides, the z-score in assay [4] is 1.5 (inactive); in assay [12], -3.4.
In the case of `C=CCNC(=O)[C@H]1[C@@H]2C(=O)O[C@@H](c3ccccc3)[C@@H](c3ccccc3)N2[C@@H](c2ccc(OCCO)cc2)[C@]12C(=O)N(C(=O)OCCOC)c1ccc(C#Cc3ccc(OC)cc3)cc12`, the composite z-score in [1] is 1.28; in assay [2] it was 0.195; in [3] it was -0.0801; in [5], 0.866; in [6], 1.28; in assay [7], 0.639. The composite z-score is 0.749 in assay [8]; 0.189 in assay [9]; 0.768 in assay [10]; 1.4 in assay [11]; 0.631 in assay [13]; 0.512 in assay [14]. In addition, the composite z-score in assay [15] is 0.14; in assay [16] it was -0.0445; in assay [17] it was 0.0976; in assay [18] it was 0.447; in assay [19], -0.0927; in [20], 1.49. Moreover, the z-score was -0.957 (inactive) in assay [4] and -2.54 in [12].
For the compound `C=CCC(OC(C)=O)[C@@H]1[C@@H](N(Cc2cccc3ccccc23)C(=O)Cc2ccc(F)cc2)c2cc(OCCCO)ccc2N1C(=O)c1ccc(-c2ccccc2)cc1` (stereo not given in full), the composite z-score was -0.171 in [1]; 0.592 in [2]; 0.976 in assay [3]; -0.219 in assay [5]; -0.502 in assay [6]; -0.304 in assay [7]. Further, the composite z-score was 0.047 in assay [8]; -0.506 in assay [9]; 1.45 in [10]; -0.658 in assay [11]; -0.197 in assay [13]; -0.573 in [14]. The composite z-score is 0.992 in [15]; -0.236 in [16]; -0.0035 in assay [17]; 0.0812 in [18]; 0.171 in [19]; -0.395 in assay [20]. For the same compound, the z-score is -0.312 (inactive) in assay [4] and -1.09 in assay [12].
